In all, about 35,000 sequences were measured (“fluorescence intensity (a.u.)”: median about 10,000, highest 2% from about 52,000 on). Shown is part of a subset that was picked to be rich in the highest values.

This assay has as its target T1, OsWOX13 (Oryza sativa, UniProt Q5QMM3 1-267).
T1 sequence: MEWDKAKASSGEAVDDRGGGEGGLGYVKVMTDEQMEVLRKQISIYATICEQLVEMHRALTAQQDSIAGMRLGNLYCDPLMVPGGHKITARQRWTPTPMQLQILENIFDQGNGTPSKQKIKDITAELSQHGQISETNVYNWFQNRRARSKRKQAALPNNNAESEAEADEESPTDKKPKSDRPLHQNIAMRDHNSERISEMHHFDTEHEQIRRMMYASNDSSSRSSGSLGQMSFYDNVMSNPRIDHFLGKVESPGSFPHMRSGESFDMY
Nature of the assay: protein-binding microarray (RPBM); PBS, 2% BSA, 51.3 ng/ul salmon testes DNA, 50 uM zinc acetate, 200 nM TF, 25 C, 1 h; high values mean tight binding. The following applies: protein: recombinant; tags: N-terminal polyhistidine and DsRed monomer fusion (pET32a); label: CyDye5-dUTP incorporated in the synthesized complementary strand; 3' TTTTT single-stranded linker to array surface; dsDNA, one strand shown. An outline of the steps:
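Binding signal here means per-feature fluorescence intensity in arbitrary units. The values were read on an Axon 4000B scanner after a custom Agilent array, double-stranded by primer extension with Cy5-dUTP, was incubated with 200 nM protein at 25 °C for 1 h in PBS with 2% BSA, salmon testes DNA and 50 µM zinc acetate, then washed. The proteins were transcription factors with an N-terminal polyhistidine tag and DsRed, expressed in E. coli BL21-CodonPlus and purified on Ni–NTA.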
Take “TATTGATTTAATGAAACTAATTTGGTATTATAAATATTACCGGAGTCACCTAGTGCAG”: the binding signal is 32200 fluorescence intensity (a.u.). To “GATAGATAGATAGATAGATAGATAGATAGATACTAGTACACGGAGTCACCTAGTGCAG” belongs 37000 fluorescence intensity (a.u.).

For the sequence “CGCCGTAACAATCAGAACCAATCATGCTCTATGTGTAGTTCGGAGTCACCTAGTGCAG”, the binding signal was 30300 fluorescence intensity (a.u.). To “TTAATTGGATTGTTTTGATTCGTTGGAGAAGTTAGGAATACGGAGTCACCTAGTGCAG” belongs 28600 fluorescence intensity (a.u.). “ATGTGATTGATTCTGCTGGTGGATTCTCTCTTCGGTTTGCCGGAGTCACCTAGTGCAG”: the binding signal is 62800 fluorescence intensity (a.u.).

For the sequence “TTATCGAACATACTAATTGACTCTCAGGGAGTCAAGGATCCGGAGTCACCTAGTGCAG”, the binding signal was 7680 fluorescence intensity (a.u.). For “TTGTAATGGTGAAATCATGTTCAGTTTATTGTCGTACAAACGGAGTCACCTAGTGCAG”, the binding signal was 3710 fluorescence intensity (a.u.).

“GCCTAATTAATCCATGATTAACCATAAGTGCTGCAGTAACCGGAGTCACCTAGTGCAG”: the binding signal was 33500 fluorescence intensity (a.u.). In the case of “TACTATCAACTCTGTTAAAATTGAAGAATTTTGACTAAAACGGAGTCACCTAGTGCAG”, the binding signal is 3310 fluorescence intensity (a.u.).

For “GCTAATCATAGACTAATTAGGCTTAAAAGATTTGTCTCGCCGGAGTCACCTAGTGCAG”, the binding signal is 37200 fluorescence intensity (a.u.). To “CATCCATCCAACTTAATTTGACAGCAACTCACTGCAGCTTCGGAGTCACCTAGTGCAG” belongs 12000 fluorescence intensity (a.u.); to “TTGATTGGGTCTGTGGTGGAACAGGACGATCATACATCACCGGAGTCACCTAGTGCAG”, 21000 fluorescence intensity (a.u.); to “AAAATTGATGTTCTCTTTGGTGCATTTCTTTCTTATTGTCCGGAGTCACCTAGTGCAG”, 26800 fluorescence intensity (a.u.). With “CTTACCTGCTTTAATTTATGCATAATGTTGCTTCATAAACCGGAGTCACCTAGTGCAG”, the binding signal is 6090 fluorescence intensity (a.u.). On to “AAAATTGAAAGTTTGATTGAAATTAGAACGATGTGACGAACGGAGTCACCTAGTGCAG”, for which the binding signal was 35500 fluorescence intensity (a.u.).

On to “AATAACACAATTGTTGATAATTGTTGGATTACTTTGTGAGCGGAGTCACCTAGTGCAG”, for which the binding signal was 16000 fluorescence intensity (a.u.). Turning to “TTGATTGCGAATGATTGGAGCTGGTTGCTGTTGCTAGATCCGGAGTCACCTAGTGCAG”, the binding signal is 57800 fluorescence intensity (a.u.). Regarding “TTGACTATTAAATTGGCTATAGATAAATTGGAGCTAGTAGCGGAGTCACCTAGTGCAG”, the binding signal is 23600 fluorescence intensity (a.u.).

In the case of “AAAATAGTTAATACTCAATTAATCATGAGCTAATGGCTCACGGAGTCACCTAGTGCAG”, the binding signal was 9240 fluorescence intensity (a.u.). For the sequence “TTTAAATTGTAATCCTACTTGAACTCTTCTTTATTTTCTTCGGAGTCACCTAGTGCAG”, the binding signal was 6760 fluorescence intensity (a.u.). “ATATTATTTATAAATTGTGTGTGCAACTGACTTGTGGGCCCGGAGTCACCTAGTGCAG”: the binding signal is 3490 fluorescence intensity (a.u.).

On to “TTGGGTGGCAATTATTAATCAGTCATGTCATTCAACTAGACGGAGTCACCTAGTGCAG”, for which the binding signal was 11700 fluorescence intensity (a.u.).

For the sequence “CCTGACAGGTCATCTCCTGATTGAAACCAAAATGTTGGATCGGAGTCACCTAGTGCAG”, the binding signal was 60700 fluorescence intensity (a.u.). Take “TTGATAATTGGGCACCTATGCCCGACACATAAAACACACTCGGAGTCACCTAGTGCAG”: the binding signal is 22200 fluorescence intensity (a.u.). Regarding “CCATTAGATTAGCACTAATTATCATACTTAGTCATTAGCTCGGAGTCACCTAGTGCAG”, the binding signal was 59100 fluorescence intensity (a.u.).

As to “GATGATGGATTGGAAAGGCAAGTAAGCTGGAGTAGGTGGTCGGAGTCACCTAGTGCAG”, the binding signal was 38000 fluorescence intensity (a.u.).

For “GGTGGATGAGAATGGATTGAATGAAAACAACAACATATTACGGAGTCACCTAGTGCAG”, the binding signal was 7970 fluorescence intensity (a.u.).

“TGATGAAGATGATGAGCATGTGATTGAGCTGTCTGATTGCCGGAGTCACCTAGTGCAG”: the binding signal was 33800 fluorescence intensity (a.u.). Take “GAGTTGATTTGCGTTGTCTCTCCGTCTCTTTCTTATTAATCGGAGTCACCTAGTGCAG”: the binding signal was 20800 fluorescence intensity (a.u.). As for “GATGATTGATGGGAATATAGAGATCCCATGTTTTCCAGCTCGGAGTCACCTAGTGCAG”, the binding signal is 61000 fluorescence intensity (a.u.).

Consider “TCTAATTTCTTCCCTTGCAGATTGATCTTGTTAGTGAGCCCGGAGTCACCTAGTGCAG”, for which the binding signal was 20700 fluorescence intensity (a.u.). For “GAGCGATTATAAAATTAATTGCTCCGCGGCTTAAGCCGAGCGGAGTCACCTAGTGCAG”, the binding signal was 5680 fluorescence intensity (a.u.). Turning to “CAAATAAACAGGGTTCAGTCAAACTCAAGTGAATGAATTGCGGAGTCACCTAGTGCAG”, the binding signal is 11500 fluorescence intensity (a.u.). Turning to “CAATGCTTGCTTGATTGGGAGCGCGTCGTCGAGGGCGTCGCGGAGTCACCTAGTGCAG”, the binding signal was 14400 fluorescence intensity (a.u.). To “TTTTCTTGATTAATTAAATATAAATTTGCATTTCATTTCACGGAGTCACCTAGTGCAG” belongs 16900 fluorescence intensity (a.u.); to “GCTGCTCGGATTTGATTGATTGATTGATTGGCGGGTGGTCCGGAGTCACCTAGTGCAG”, 64500 fluorescence intensity (a.u.); to “TAATTATTGACTAATATATTAATTAATATAATGTAATTTACGGAGTCACCTAGTGCAG”, 22700 fluorescence intensity (a.u.). With “TTTATTGATTGAGAGGAACTATCTACCTCTGTAATGACATCGGAGTCACCTAGTGCAG”, the binding signal is 46600 fluorescence intensity (a.u.). “TTGTTGTTATTTAATAAATTAGGAGATCAAATATGTTATTCGGAGTCACCTAGTGCAG”: the binding signal was 3300 fluorescence intensity (a.u.). With “CTCTCGATTGATTACCTAGTACTACTGCAATTCACATTGTCGGAGTCACCTAGTGCAG”, the binding signal was 52200 fluorescence intensity (a.u.).

For “TTGTAATTACATAAATTATACGAATTGTAAAGATTTGGCACGGAGTCACCTAGTGCAG”, the binding signal was 54600 fluorescence intensity (a.u.).

“TTTCAAATCAAATCCAATCCTCCTCCTCCAGATCTCTCCACGGAGTCACCTAGTGCAG”: the binding signal was 3410 fluorescence intensity (a.u.). Turning to “AAGTTTGATTAAAATTGGAACGATGTGATGGAAAAGTTAGCGGAGTCACCTAGTGCAG”, the binding signal is 17300 fluorescence intensity (a.u.). For the sequence “TGGTGATAATGTCATTCTGTTATTACAGAGGTCAACGTGTCGGAGTCACCTAGTGCAG”, the binding signal is 3410 fluorescence intensity (a.u.). For the sequence “GTTTTATTCTGATTAAATTAAATGCCACAGGGACATTGTCCGGAGTCACCTAGTGCAG”, the binding signal is 9600 fluorescence intensity (a.u.).

Turning to “TTTTCTGGTGGCAAGATGATTGAGATATACACCTTGAAGTCGGAGTCACCTAGTGCAG”, the binding signal is 7690 fluorescence intensity (a.u.).
